TEAD-YAP inh: TEAD-YAP interaction inhibition, primary screen, TEAD-YAP interaction inhibitor project, luminescence, HEK-TIYL cells | inhibition, % at 9.12 µM | AID 1259422, 2018 | TEAD-Gal4/YAP UAS-luciferase luminescence | actives 1.4% (n = 640,000); in the data active = inhibition above about 32%;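 note: 0% = median of test compound wells and 100% = reference inhibitor wells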
GPR151 ag: activators of human GPR151, primary screen, cell-based, PathHunter beta-arrestin, luminescence; PathHunter beta-arrestin GPR151 cells; G-protein coupled receptor 151 (Homo sapiens), Q8TDV0; activation, % at 11.2 µM; actives 1% (n = 650,000); in the data active = activation above about 4.9%;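 note: 0% = median of compound wells and 100% = cells with positive control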
Target sequence (Q8TDV0 whole entry, looked up): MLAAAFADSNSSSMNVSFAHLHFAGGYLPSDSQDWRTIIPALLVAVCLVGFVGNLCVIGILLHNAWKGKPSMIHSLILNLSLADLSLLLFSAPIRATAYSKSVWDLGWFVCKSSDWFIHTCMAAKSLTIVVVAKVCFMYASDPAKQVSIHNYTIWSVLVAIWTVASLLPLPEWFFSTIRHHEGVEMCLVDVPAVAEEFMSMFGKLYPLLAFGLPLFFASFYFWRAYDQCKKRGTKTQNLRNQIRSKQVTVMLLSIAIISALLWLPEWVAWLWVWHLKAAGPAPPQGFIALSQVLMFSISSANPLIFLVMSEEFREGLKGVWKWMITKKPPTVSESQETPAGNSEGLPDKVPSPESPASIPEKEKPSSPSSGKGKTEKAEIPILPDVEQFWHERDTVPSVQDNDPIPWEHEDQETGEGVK
FBW7 activator: FBW7 E3 ligase activators, primary screen, biochemical, AlphaScreen, human | AlphaScreen FBW7–phospho-cyclin E peptide binding, activator screen | actives 0.13% (n = 650,000) | normalized activity (activation), % at 26.1 µM | AID 1259310, 2017; in the data active = normalized activity above about 1.9%;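 note: purified mutant Fbw7 with reduced substrate affinity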
MITF inh: MITF inhibitors, primary screen, biochemical, AlphaScreen, human; Microphthalmia-associated transcription factor (Homo sapiens), O75030; AlphaScreen MITF homodimerization, bead proximity signal; inhibition, % at 2.6 µM; actives 0.91% (n = 650,000); in the data active = inhibition above about 50%;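 note: 0% = vehicle wells with protein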
* marks the source's active call; other numbers are inactive results. The list is not random: actives were taken first. Their share in the collection is about 3.4%.

SMILES | TEAD-YAP inh | GPR151 ag | FBW7 activator | MITF inh
COc1cccc(C(=O)Nc2ccc(C(=O)OCC(=O)c3ccc(F)cc3)cc2)c1 | 1.6 | 0.6 | 0.0 | -14.7
CN(Cc1ccccc1)c1ccnc2c(-c3cccnc3)cnn12 | -45.5 | 0.5 | 0.0 | -29.2
O[N+]1=CC=CCC1=S.On1ccccc1=S.[Zn] | 100.0* | 2.1 | -0.3 | -113.3
COc1cc(CC(=O)N2CCC3(CC2)OCc2ccccc2O3)cc(OC)c1OC | 38.4* | 1.3 | -0.1 | 6.3
COc1cccc(C(=O)Nc2nc3c(s2)CCC3)c1OC | 62.2* | -9.0 | -0.1 | -4.5
O=C(Nc1ccc(-c2nc3ccccc3o2)cc1)c1cc2nc(-c3cccs3)cc(C(F)(F)F)n2n1 | 15.4 | 0.6 | -0.1 | 7.9
Cc1ccc(-n2nc3c(c2NC(=O)c2cc([N+](=O)[O-])ccc2Cl)CS(=O)(=O)C3)c(C)c1 | 70.3* | -0.7 | -0.2 | 6.2
Cc1nc2sccn2c1CN1CCC2(CCC(CNC(=O)c3ccco3)O2)CC1 (configuration not stated) | 4.6 | -0.2 | 0.9 | 6.8
CC(C)=CCC/C(C)=C/CC(C)(C)CNCCN1CCNCC1 | 58.1* | -2.0 | 0.9 | -4.2
Cc1ccc(NC(=S)NNC(=O)Cc2noc3ccccc23)cc1 | -4.2 | -2.2 | 0.1 | 1.0
Cc1c(C(=O)N2CCN(c3cccc(Cl)c3)CC2)sc2ncn(CC(=O)N3CCC(C)CC3)c(=O)c12 | -5.8 | 0.7 | 0.1 | 4.0
CCCOC(=O)CSC1=C(C#N)C(c2cccc(Cl)c2)CC(=O)N1 (configuration not stated) | 62.4* | 0.4 | 0.2 | 1.6
CCOC(=O)c1c(NC(=O)Cn2cc(C=O)c3ccccc32)sc(C)c1C | 0.8 | -0.7 | -0.1 | -11.6
CN1CCN(c2cc(OCCNC(=O)Nc3ccc(F)c(F)c3)ncn2)CC1 | -8.8 | 0.1 | -0.1 | -3.9
O=C(Nc1ccc2nc(NC(=O)C3CCCCC3)sc2c1)C1CCCCC1 | 40.4* | 1.8 | 0.1 | 4.9
O=C(N/N=C/c1cccc(O)c1O)c1ccc(O)cc1 | -8.6 | -0.6 | -1.1 | 56.6*
CNC(=O)c1ccccc1Nc1cc(Nc2ccc(N3CCOCC3)cc2)ncc1C(N)=O | 22.2 | 0.0 | 0.0 | 8.5
CCn1cnc2c(Nc3ccc(F)cc3)ncnc21 | 33.9* | -9.8 | 0.6 | 14.1
CC(=O)Oc1ccc2nc(Cc3ccccc3)oc(=O)c2c1 | 5.2 | 0.5 | -0.1 | 3.9
O=c1[nH]c2ccc(S(=O)(=O)NCCCO)cc2[nH]1 | 5.4 | -0.2 | 1.9* | 21.2
Cc1ccc(/C=C2/SC(=S)N(c3ccc(CC(=O)O)cc3)C2=O)o1 | -4.7 | 1.3 | -0.2 | 59.0*
CCCCOc1ccccc1NC(=O)C(F)(OC)C(F)(F)F (configuration not stated) | 36.2* | -0.2 | 0.9 | 13.7
Nc1c2ccccc2nc2ccccc12 (tested in a mixture with another compound) | 71.0* | -0.7 | 0.2 | -2.1
O=C(NCc1ccccc1)c1ccc2cnc(Nc3ccc(-n4cnc(N5CCOCC5)n4)cc3)nc2c1 | -2.3 | 0.7 | 0.5 | 46.6
CCOC(=O)c1c(C)sc2c3c([nH]c12)CCCC3 | 61.6* | 1.0 | 0.1 | 4.1
SMILES | TEAD-YAP inh | GPR151 ag | FBW7 activator | MITF inh
CC1(C)NC(=O)N(CCOCCOc2ccc([N+](=O)[O-])cc2)C1=O | -0.7 | -1.1 | 1.0 | 28.5
CN(C)CCOc1cc(-c2cn[nH]c2)ccc1NC(=O)NCc1ccccc1 | -2.2 | 0.0 | -0.3 | 6.5
COc1cc2oc(=O)cc(C)c2cc1OC | 5.0 | -0.1 | 0.1 | 5.7
CN1C(=O)C(=Cc2ccccc2OCC(=O)Nc2ccccc2)C(=O)N(C)C1=S | -13.0 | -2.5 | 0.8 | 6.2
CS(=O)(=O)Nc1cccc(-c2cnc3[nH]c(=O)n(C4CCCCC4)c3n2)c1 | 7.7 | 0.0 | -0.4 | 14.3
O=C(NCc1ccccc1)NC1(C(=O)N2CCN(c3ncccn3)CC2)CCCCC1 | -7.6 | -0.3 | -0.2 | 4.4
CC(=O)N(C1=C(N2CCOCC2)C(=O)c2ccccc2C1=O)c1cccc(Cl)c1 | 13.1 | -3.0 | -0.8 | 6.0
Cc1ccc(/C=C2\SC(=S)N(CCCC(=O)O)C2=O)o1 | 52.7* | 0.3 | -0.2 | 30.6
CCCCc1ccc(C(=O)Nc2cnc3ccccc3c2)cc1 | 39.6* | -2.0 | 0.2 | 5.9
O=C(O)CNS(=O)(=O)Cc1ccccc1 | -1.9 | -1.5 | 0.1 | -6.9
c1ccc(CN2CCC(Nc3nc(Nc4ncccn4)nc4c3ncn4C3CCCCC3)CC2)cc1 | 8.3 | 1.1 | 0.4 | -5.3
O=C(CSc1nc2ccccc2c(=O)n1CCCN1CCCCC1)Nc1nccs1 | 41.6* | 0.8 | 0.0 | 5.0
COc1ccc(-c2csc3ncnc(Cl)c23)cc1OC | 33.9* | 1.5 | 1.8 | 13.1
COc1ccc(CCNc2nc(-c3c(C)noc3C)ncc2C)cc1 | 40.9* | 0.5 | 0.1 | -3.6
CC(=O)Nc1ccc(NC(=O)c2cc(C)nc3ccc(C)cc23)cc1 | 34.9* | 1.3 | -0.1 | -9.0
COc1cccc(CN(CCCN(C)C)C(=O)Nc2ccc(-c3cn[nH]c3)cc2OC)c1 | -12.0 | 1.4 | 0.1 | -10.3
Cc1ccc(-c2cnn3c(N4CCC(O)CC4)ccnc23)cc1C | -83.0 | 0.0 | 0.3 | 2.2
COc1ccc(/C=C2/C(=O)OCc3cc(OC)c(OC)cc32)cc1 | 45.4* | 0.9 | 0.2 | 6.3
COc1ccccc1-c1ocnc1C(=O)Nc1ccccc1C(=O)N1CCCC1 | 6.5 | 0.0 | 0.0 | 7.0
COC(=O)c1c(N)sc(C(=O)Nc2cc(C)ccc2C)c1C | 79.3* | -3.0 | 0.2 | 6.5
Cn1c(-c2ccc(Br)cc2)cnc1NCc1cccnc1 | 2.2 | -0.1 | 0.6 | 25.9
Cc1cccc(-n2ncc3c(Nc4cccc(C)c4C)ncnc32)c1 | 42.2* | 0.0 | -0.1 | -5.2
O=c1c2cn[nH]c2nc(SCc2cccc([N+](=O)[O-])c2)n1-c1ccc(Cl)cc1 | -3.8 | -1.1 | 0.6 | 9.3
Nn1c2ccccc2n2cc(-c3ccc(Cl)cc3)nc12 | 56.3* | -5.8 | 1.0 | 4.0
N#Cc1cc(-c2ccnc(Nc3ccc(-n4cnc(N5CCC(O)CC5)n4)cc3)n2)ccc1N1CCC(O)CC1 | 49.9* | 1.3 | 0.0 | -3.0
CCCCOc1ccc(C(=O)Nc2cccc(O)c2)cc1 | 81.8* | -2.6 | 0.0 | -1.8
Cc1cc(C)c(C(=O)N2CCC(=O)N(Cc3cn4cccc(C)c4n3)CC2)[nH]1 | -7.1 | 2.7 | 0.1 | -0.5
COc1cc(CC(=O)N2CCC3(CC2)OCc2cc(Cl)ccc2O3)cc(OC)c1OC | 59.2* | 1.5 | -0.4 | -17.4

High-throughput results from PubChem BioAssay.
